Assay results as given in PubChem BioAssay (NCATS).
Records with an inconclusive call do not appear. Calls of active or inactive are those of the source. Calls follow the shape of the dose curve; as a rule, active = well fitted inhibition curve with a large enough effect; inconclusive = small, poorly fitted or top-dose-only effect; inactive = flat fitted curve, though single readings scatter.

Experiments:
Assay in all cases: qHTS profiling for inhibitors of Plasmodium falciparum proliferation (AID 504749); also: nearly all actives have a fitted effect of over 60% in size
Settings in all cases: P. falciparum in erythrocytes, SYBR Green DNA, 72 h; series mostly up to 28.7 µM
CP185 = system: CP185
How it was run: (§1)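 Infected RBCs, 0.3% parasitemia/2.5% Hct final; cpd 72 h, 37 C, 5% CO2; lysis buffer with saponin/triton/SYBR Green I, o/n RT dark; FI 485/535; norm. to artemisinin (0.29 uM) and DMSO.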

CP191 = system: CP191
How it was run: as §1

CP192 = system: CP192
How it was run: as §1

CP194 = system: CP194
How it was run: as §1

CP201 = system: CP201
How it was run: as §1

CP211 = system: CP211
How it was run: as §1

CP215 = system: CP215
How it was run: as §1

CP217 = system: CP217
How it was run: as §1

CP237 = system: CP237
How it was run: as §1

CP238 = system: CP238
How it was run: as §1

CP247 = system: CP247
How it was run: as §1

CP250 = system: CP250
How it was run: as §1

CP252 = system: CP252
How it was run: as §1

CP256 = system: CP256
How it was run: as §1

CP260 = system: CP260
How it was run: as §1

CP262 = system: CP262
How it was run: as §1

CP265 = system: CP265
How it was run: as §1

CP266 = system: CP266
How it was run: as §1

CP268 = system: CP268
How it was run: as §1

CP203 = system: CP203
How it was run: as §1

Measured: Potency

CCOP(=S)(OCC)Oc1cc(C)nc(C(C)C)n1
not listed: CP203
inactive: all other assays above

CC[N+]1(C)CCCC(OC(=O)C(O)(c2ccccc2)c2ccccc2)C1 (stereo unspecified)
not listed: CP203
inactive: all other assays above

O=C(NC(O)C(Cl)(Cl)Cl)NC(O)C(Cl)(Cl)Cl (stereo unspecified)
not listed: CP203
inactive: all other assays above

CC1NCCOC1c1ccccc1 (stereo unspecified)
not listed: CP237
inactive: all other assays above

O=C(O)c1ccc2[nH]cc(CCCCN3CC=C(c4ccccc4)CC3)c2c1
not listed: CP247 | CP203
inactive: all other assays above

NN=C(N)N
not listed: CP203
inactive: all other assays above

CC[N+](CC)(CC)CC
not listed: CP215
inactive: all other assays above

CCCC(C)(COC(N)=O)COC(=O)NC(C)C (stereo unspecified)
not listed: CP203
inactive: all other assays above

NCCc1cc(O)c(O)cc1O
not listed: CP203
inactive: all other assays above

COc1ccc(C(=O)c2c(C)n(CCN3CCOCC3)c3ccccc23)cc1
not listed: CP250 | CP266 | CP203
inactive: all other assays above

CC1OC(C)OC(C)O1 (stereo unspecified)
not listed: CP203
inactive: all other assays above

CC(=O)[C@H]1CC[C@H]2[C@@H]3CC[C@H]4C[C@](C)(O)CC[C@]4(C)[C@H]3CC[C@]12C
not listed: CP260
inactive: all other assays above

c1ccc(C2CC2)c(OCC2=NCCN2)c1
not listed: CP237 | CP247 | CP262
inactive: all other assays above

OCCOc1ccccc1
not listed: CP203
inactive: all other assays above
